# A number with no mark means an inactive call. The rule behind the calls is not given here.
# Molecular target: Pantothenate synthetase (Mycobacterium tuberculosis (strain ATCC 25618 / H37Rv)) (UniProt P9WIL5)
# Assay: Recombinant Mtb pantothenate synthetase (PanC) inhibitors, coupled enzyme, confirmatory (AID 375);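 note: 0% = full reaction with vehicle and 100% = no enzyme background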
# Conditions: coupled enzyme assay; at 10 µM, hits give high values
# Pantothenate synthetase (Mycobacterium tuberculosis (strain ATCC 25618 / H37Rv)), sequence (P9WIL5 whole entry, looked up): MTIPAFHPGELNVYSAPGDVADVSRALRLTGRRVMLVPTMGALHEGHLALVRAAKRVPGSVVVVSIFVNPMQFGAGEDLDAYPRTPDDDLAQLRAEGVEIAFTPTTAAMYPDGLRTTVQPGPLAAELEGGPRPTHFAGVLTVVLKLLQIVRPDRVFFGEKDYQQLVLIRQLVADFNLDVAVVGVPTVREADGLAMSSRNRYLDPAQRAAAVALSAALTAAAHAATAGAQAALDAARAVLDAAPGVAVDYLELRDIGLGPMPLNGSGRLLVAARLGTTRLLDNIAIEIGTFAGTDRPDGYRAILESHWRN
row,SMILES,inhibition
1,CC1(C)CC(=O)c2cc(OCC(=O)N3CCN(c4ccccc4F)CC3)ccc2O1,6%
2,COc1ccc(C(C)NC(=O)c2ccoc2C)cc1OC (stereo not given),5%
3,CCOC(=O)c1ccccc1NC(=O)c1cc2sccc2n1C,2%
4,O=C(CSc1ncc(-c2ccc(F)cc2)[nH]1)N1CCCCC1,0%
5,Cc1nn(-c2ccccc2)c2[nH]c(C(F)(F)F)cc(=O)c12,1%
6,O=C(Nc1cccc2ccccc12)c1ccc(Br)o1,0%
7,COc1ccc(OC)c(C(C)NC=O)c1 (stereo not given),4%
8,CCn1nccc1C(=O)Nc1cc(Cl)ccc1Cl,0%
9,O=C(CC1Oc2ccc(Cl)cc2NC1=O)NC1CCCCCC1 (stereo not given),6%
10,Cc1ccc(C)c(C(=O)CC2(O)C(=O)Nc3ccccc32)c1 (stereo not given),5%
11,Cc1ccc(C)c(NC(=O)CSc2nnc(-c3ccccc3)o2)c1,5%
12,CCC(C(=O)NC(C)CCc1ccco1)n1nc(C)n2c(cc3occc32)c1=O (stereo not given),0%
13,Cc1cc(C)nc(NC2=NCC(=O)N2c2ccc(Cl)cc2)n1,0%
14,Cc1c(C(=O)NCc2cccnc2)sc2ncn(CC(=O)N3CCCCC3C)c(=O)c12 (stereo not given),0%
15,Cc1nnc(SCC(=O)NCc2ccccc2)s1,0%
16,O=C(COC(=O)CCC(=O)c1cccs1)NCc1ccco1,0%
17,COc1cccc(OC)c1OCCCSc1nc(C)cc(=O)[nH]1,0%
18,O=C(CCc1ccc(S(=O)(=O)N2CCOCC2)cc1)NCCc1ccccn1,0%
19,Cc1ccc2cc(CN(Cc3ccc(F)cc3)Cc3nnnn3C3CCCC3)c(=O)[nH]c2c1,6%
20,CN(C)c1ccnc(NCc2ccccc2)c1C#N,0%

row,SMILES,inhibition
1,COC(=O)CSc1nc2ncc(Cl)cc2[nH]1,1%
2,CCOC(=O)c1[nH]c(C)c(C(=O)Nc2cc(OC)ccc2OC)c1C,0%
3,O=C(Cn1c(=O)oc2ccccc21)N1CCN(c2ccccc2)CC1,0%
4,CC1CCN(c2oc(-c3cccc4ccccc34)nc2C#N)CC1,0%
5,COc1ccc(-c2nnc3ccc(SC(C(C)=O)C(C)=O)nn23)cc1OC,2%
6,O=C(c1ccc(S(=O)(=O)N2CCC(c3nc4ccccc4s3)CC2)cc1)N1CCOCC1,0%
7,CCn1c(NC(=O)c2cccc(Cn3cc(Cl)cn3)c2)nc2ccccc21,0%
8,Cn1c(CSc2nc3ccccc3s2)nnc1SCC(=O)NCCN1CCOCC1,0%
9,COc1ccccc1CNC(=O)C1CCC(CNc2c(N3CCOCC3)c(=O)c2=O)CC1 (stereo not given),0%
10,CCOc1cc(C(=O)NCC2CCCO2)cc(OCC)c1OCC (stereo not given),3%
11,C[C@]12CC[C@@H]3c4ccc(O)cc4CC[C@H]3[C@@H]1CC[C@@H]2OC(=O)CCC(=O)O,8%
12,Cc1ccc(-n2c(N)c(C(N)=O)sc2=S)cc1,6%
13,COC(=O)C1=C(N)Oc2cc(C)n(Cc3ccncc3)c(=O)c2C1c1cccnc1 (stereo not given),0%
14,O=C1c2ccccc2-c2nc3ncnn3c(-c3ccccc3)c21,0%
15,Cc1ccccc1CN1CCN(C(=O)c2cccc(F)c2)CC1,0%
16,COc1ccc(C2NC(c3ccc(OC)c(OC)c3OC)C(C)C(=O)C2C)c(OC)c1OC (stereo not given),0%
17,CCOC(=O)c1ccc(N=c2sc(C(=O)OC)cc(=O)n2Cc2ccco2)cc1,0%
18,CN1CC=C2C(C#N)=C(N)C(C#N)(C#N)C(Cc3ccccc3)C2C1 (stereo not given),0%
19,COc1cc2c(cc1OC)CN(C(=O)CSc1nnc3scc(-c4ccccc4)n13)CC2,0%
20,CCCC(=O)Nc1ccccc1NC(=O)CN(C)S(=O)(=O)c1ccc(C)cc1,2%
